Assay in all cases: log2 fold change, soluble protein after heating vs DMSO (PISA); higher = thermal stabilisation; K562 lysate, 10 uM; active = over 0.2 and 3.5 SD of the protein, either way, in both replicates (recomputed)
Compound in experiment [1]: C1=CC=C(C=C1)[C@H](COC2=CC3=C(C=C2)NC(=O)N3)NC(=O)C4=CC=CN(C4=O)CC5=CC(=C(C=C5)F)F
In outline: (§1)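 Thermal stability, expressed as log-two fold change relative to solvent controls, is given from duplicates. Crude K562 extract in PBS pH 7.4 with 1 mM MgCl2, at 1 mg/mL protein, was treated with 10 μM compound for 30 min and heated in aliquots for 3 min across 48°C-58°C. After pooling, adjustment to 0.5% NP-40 at 4°C and centrifugation at 21,000xg for 90 min, supernatant protein was measured by TMTpro 16plex LC-MS/MS with channel sums equalised.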

Compound in experiment [2]: CC1=C(SC2=C1C(=N[C@H](C3=NN=C(N32)C)CC(=O)N)C4=CC=C(C=C4)Cl)C
A digest of the protocol: as §1

Compound in experiment [3]: CC1=C2C(=CC=C1)N=C(N(C2=O)C3=CC=CC=C3C)CN4C=NC5=C(N=CN=C54)N
In outline: as §1

Compound in experiment [4]: Cc1sc2c(c1C)C(c1ccc(Cl)cc1)=N[C@@H](CC(=O)OC(C)(C)C)c1nnc(C)n1-2
A digest of the protocol: as §1

Compound in experiment [5]: c1ccc([C@@H]2C[C@H]2NC2CCNCC2)cc1
In outline:
as §1

Of roughly 8,800 targets only a part is listed; those with a hit were picked by preference. About 0.5% of all pairs of compound and target were hits. Unmarked numbers belong to inactive results.

Sequence of UniProt Q6UVJ0 (Q6UVJ0 whole entry, looked up): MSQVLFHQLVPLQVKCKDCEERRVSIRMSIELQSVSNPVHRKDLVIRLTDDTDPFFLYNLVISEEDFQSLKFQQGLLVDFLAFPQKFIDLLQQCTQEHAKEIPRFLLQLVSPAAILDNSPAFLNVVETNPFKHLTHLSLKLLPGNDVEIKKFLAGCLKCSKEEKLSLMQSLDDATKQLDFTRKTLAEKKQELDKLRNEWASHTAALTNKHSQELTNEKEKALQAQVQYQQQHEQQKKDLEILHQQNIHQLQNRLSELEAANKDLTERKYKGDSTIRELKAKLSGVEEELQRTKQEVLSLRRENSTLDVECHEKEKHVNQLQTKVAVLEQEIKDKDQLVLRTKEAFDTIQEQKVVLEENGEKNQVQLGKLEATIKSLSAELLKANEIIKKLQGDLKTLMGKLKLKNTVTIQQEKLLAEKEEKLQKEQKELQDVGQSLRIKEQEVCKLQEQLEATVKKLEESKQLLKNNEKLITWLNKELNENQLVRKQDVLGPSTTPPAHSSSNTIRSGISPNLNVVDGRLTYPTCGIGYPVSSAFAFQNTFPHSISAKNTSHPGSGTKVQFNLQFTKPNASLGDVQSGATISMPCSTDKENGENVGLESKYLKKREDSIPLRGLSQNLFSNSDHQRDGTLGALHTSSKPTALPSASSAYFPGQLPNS
Sequence of UniProt Q96EE3 (Q96EE3 whole entry, looked up): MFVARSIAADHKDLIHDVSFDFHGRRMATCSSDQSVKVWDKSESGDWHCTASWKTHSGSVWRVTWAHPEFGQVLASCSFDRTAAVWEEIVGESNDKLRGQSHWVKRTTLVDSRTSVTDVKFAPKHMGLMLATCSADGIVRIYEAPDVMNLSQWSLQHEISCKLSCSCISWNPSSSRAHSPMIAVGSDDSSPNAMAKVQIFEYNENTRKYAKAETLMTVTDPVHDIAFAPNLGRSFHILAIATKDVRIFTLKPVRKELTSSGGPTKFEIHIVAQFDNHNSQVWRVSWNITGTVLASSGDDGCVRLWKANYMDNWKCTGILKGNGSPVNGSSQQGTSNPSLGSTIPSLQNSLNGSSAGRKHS
Sequence of UniProt Q53S08 (Q53S08 whole entry, looked up): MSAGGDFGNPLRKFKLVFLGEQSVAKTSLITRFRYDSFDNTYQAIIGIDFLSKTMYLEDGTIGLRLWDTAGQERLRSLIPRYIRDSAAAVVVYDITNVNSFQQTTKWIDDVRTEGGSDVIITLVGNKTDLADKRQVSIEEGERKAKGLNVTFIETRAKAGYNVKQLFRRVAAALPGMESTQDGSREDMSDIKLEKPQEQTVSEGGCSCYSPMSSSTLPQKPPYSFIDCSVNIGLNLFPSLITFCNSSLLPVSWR
Sequence of UniProt Q9UKL0 (Q9UKL0 whole entry, looked up): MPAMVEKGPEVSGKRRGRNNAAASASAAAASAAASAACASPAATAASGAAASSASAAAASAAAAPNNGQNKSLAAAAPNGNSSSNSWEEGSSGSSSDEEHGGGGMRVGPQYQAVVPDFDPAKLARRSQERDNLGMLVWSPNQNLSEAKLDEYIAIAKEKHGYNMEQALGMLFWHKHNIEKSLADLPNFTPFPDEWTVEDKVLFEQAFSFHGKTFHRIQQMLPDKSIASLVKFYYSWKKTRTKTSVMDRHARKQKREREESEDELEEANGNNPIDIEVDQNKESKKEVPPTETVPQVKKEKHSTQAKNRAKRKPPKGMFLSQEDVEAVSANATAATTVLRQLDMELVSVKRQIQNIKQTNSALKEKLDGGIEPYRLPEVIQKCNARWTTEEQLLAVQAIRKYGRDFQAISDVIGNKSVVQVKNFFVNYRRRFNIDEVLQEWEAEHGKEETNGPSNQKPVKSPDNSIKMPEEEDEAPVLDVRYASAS
Sequence of UniProt Q8WWV3 (Q8WWV3 whole entry, looked up): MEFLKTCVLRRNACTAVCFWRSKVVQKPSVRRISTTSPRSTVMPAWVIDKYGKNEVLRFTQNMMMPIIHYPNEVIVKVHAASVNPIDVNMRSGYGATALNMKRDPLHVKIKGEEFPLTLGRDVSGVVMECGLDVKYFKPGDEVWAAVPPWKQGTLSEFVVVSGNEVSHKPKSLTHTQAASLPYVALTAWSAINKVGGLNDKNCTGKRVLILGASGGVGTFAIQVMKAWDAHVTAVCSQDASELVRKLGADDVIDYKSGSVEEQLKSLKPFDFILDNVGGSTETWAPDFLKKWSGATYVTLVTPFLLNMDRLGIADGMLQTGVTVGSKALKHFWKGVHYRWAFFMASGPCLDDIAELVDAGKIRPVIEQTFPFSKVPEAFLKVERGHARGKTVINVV
Sequence of UniProt Q15404 (Q15404 whole entry, looked up): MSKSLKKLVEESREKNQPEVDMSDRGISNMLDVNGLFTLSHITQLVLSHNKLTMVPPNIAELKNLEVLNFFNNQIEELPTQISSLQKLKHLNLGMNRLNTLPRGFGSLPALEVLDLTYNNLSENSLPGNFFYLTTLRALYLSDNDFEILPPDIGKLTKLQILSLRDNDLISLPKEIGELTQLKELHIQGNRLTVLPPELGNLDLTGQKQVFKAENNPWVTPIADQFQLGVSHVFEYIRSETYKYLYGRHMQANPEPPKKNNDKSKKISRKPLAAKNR
Sequence of UniProt Q4ADV7 (Q4ADV7 whole entry, looked up): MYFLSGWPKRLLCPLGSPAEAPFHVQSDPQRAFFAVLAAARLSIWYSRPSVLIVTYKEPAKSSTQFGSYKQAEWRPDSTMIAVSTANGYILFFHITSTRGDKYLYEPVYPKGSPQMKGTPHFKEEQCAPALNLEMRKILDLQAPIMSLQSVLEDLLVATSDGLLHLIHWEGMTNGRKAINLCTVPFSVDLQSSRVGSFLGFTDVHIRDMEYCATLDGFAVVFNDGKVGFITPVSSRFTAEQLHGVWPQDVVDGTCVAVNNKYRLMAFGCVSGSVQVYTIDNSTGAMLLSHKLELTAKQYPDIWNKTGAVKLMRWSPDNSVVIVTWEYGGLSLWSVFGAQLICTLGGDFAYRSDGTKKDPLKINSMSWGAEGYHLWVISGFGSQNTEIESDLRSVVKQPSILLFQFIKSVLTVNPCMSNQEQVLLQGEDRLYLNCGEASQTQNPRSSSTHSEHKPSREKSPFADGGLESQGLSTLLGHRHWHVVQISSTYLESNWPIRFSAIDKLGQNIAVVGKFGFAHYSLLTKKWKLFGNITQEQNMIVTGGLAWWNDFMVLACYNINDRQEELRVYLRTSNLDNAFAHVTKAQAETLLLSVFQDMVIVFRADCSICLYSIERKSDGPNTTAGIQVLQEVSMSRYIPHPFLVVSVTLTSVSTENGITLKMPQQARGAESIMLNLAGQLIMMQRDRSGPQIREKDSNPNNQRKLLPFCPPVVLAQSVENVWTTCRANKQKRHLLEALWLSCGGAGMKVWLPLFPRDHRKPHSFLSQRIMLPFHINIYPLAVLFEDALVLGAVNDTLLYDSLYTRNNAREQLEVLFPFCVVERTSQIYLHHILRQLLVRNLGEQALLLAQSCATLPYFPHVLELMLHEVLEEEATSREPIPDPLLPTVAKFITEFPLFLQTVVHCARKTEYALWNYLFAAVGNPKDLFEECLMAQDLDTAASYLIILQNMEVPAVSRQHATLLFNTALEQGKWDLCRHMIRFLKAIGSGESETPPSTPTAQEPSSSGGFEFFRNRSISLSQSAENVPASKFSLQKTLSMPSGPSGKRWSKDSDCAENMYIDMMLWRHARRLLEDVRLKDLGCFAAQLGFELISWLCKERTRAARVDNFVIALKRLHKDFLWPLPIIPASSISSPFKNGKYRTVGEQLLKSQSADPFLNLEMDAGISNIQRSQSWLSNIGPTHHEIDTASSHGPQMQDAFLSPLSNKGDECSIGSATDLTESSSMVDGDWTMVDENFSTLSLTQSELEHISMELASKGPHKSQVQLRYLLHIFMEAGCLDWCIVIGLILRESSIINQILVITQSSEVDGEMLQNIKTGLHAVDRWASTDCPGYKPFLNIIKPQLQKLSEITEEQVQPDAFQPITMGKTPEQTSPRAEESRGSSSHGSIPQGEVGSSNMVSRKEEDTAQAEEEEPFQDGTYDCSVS
Sequence of UniProt Q7Z6M1 (Q7Z6M1 whole entry, looked up): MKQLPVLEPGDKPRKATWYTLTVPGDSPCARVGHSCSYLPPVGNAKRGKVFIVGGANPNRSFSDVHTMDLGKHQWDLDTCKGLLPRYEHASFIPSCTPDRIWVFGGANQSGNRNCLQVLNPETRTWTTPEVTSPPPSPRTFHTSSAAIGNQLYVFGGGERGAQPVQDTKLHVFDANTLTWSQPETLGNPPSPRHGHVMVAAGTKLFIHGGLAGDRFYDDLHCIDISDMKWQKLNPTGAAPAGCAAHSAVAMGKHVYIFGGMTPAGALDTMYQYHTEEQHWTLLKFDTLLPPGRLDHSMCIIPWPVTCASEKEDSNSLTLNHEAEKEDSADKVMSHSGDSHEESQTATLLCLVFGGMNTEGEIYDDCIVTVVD
Sequence of UniProt P35249 (P35249 whole entry, looked up): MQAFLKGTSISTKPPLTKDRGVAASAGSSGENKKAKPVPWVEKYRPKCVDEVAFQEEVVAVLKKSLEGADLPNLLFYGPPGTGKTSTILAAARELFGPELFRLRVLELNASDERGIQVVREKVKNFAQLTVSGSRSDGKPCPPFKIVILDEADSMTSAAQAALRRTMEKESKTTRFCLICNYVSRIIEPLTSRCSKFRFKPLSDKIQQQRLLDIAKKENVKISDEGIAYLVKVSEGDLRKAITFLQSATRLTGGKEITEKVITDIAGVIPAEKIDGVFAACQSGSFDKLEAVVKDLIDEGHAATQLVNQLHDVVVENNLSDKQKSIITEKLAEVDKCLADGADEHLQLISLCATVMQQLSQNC
Sequence of UniProt Q8TBN0 (Q8TBN0 whole entry, looked up): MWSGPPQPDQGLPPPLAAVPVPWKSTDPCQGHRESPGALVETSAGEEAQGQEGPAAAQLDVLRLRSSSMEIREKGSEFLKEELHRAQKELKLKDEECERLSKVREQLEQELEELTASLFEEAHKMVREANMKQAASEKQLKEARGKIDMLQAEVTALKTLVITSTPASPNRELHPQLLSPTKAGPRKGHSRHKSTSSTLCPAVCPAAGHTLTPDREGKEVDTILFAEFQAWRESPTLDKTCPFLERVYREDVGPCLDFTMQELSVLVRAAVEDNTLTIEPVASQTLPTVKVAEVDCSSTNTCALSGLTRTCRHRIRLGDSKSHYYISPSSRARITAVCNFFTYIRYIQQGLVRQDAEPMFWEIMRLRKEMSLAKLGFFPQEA

Consider RAC2 (UniProt P15153), for which the log2 fold change in experiment [1] was -0.116; in experiment [2] it was 0.043; in experiment [3] it was -0.032; in experiment [4], 0.067; in experiment [5] it was 0.028.

For the target RTN4IP1 (UniProt Q8WWV3), the log2 fold change in experiment [1] is 0.028; in experiment [2] it was -0.005; in experiment [3] it was 0.027; in experiment [4], -0.119; in experiment [5], 0.076.

Regarding RPL36AL (UniProt Q969Q0), the log2 fold change in experiment [1] was 0.074; in experiment [2] it was -0.049; in experiment [3], -0.03; in experiment [4], 0.274; in experiment [5] it was 0.015.

RABEPK (UniProt Q7Z6M1): the log2 fold change in experiment [1] is -0.032; in experiment [2], 0.054; in experiment [3], 0.026; in experiment [4] it was 0.017; in experiment [5], -0.071.

For the target RPAP1 (UniProt Q9BWH6), the log2 fold change in experiment [1] is -0.006; in experiment [2], 0.018; in experiment [3], 0.015; in experiment [4], -0.038; in experiment [5] it was 0.028.

As to SEH1L isoform 1 (UniProt Q96EE3), the log2 fold change in experiment [1] was 0.016; in experiment [2] it was 0.031; in experiment [3], -0.045; in experiment [4], -0.041; in experiment [5] it was -0.028.

Take RDX (UniProt P35241): the log2 fold change in experiment [1] was -0.029; in experiment [2] it was -0.036; in experiment [3], 0.003; in experiment [4], 0.025; in experiment [5] it was 0.148.

As for RFWD3 (UniProt Q6PCD5), the log2 fold change in experiment [1] was -0.058; in experiment [2] it was 0.132; in experiment [3], 0; in experiment [4], -0.072; in experiment [5], 0.049.

With RBM5 (UniProt P52756), the log2 fold change in experiment [1] was -0.074; in experiment [2], 0.08; in experiment [3], 0.062; in experiment [4], 0.146; in experiment [5], 0.103.

R3HCC1 (UniProt Q9Y3T6): the log2 fold change is 0.014 in experiment [1]; 0.015 in experiment [2]; 0.006 in experiment [3]; -0.014 in experiment [4]; -0.047 in experiment [5].

Consider SASS6 (UniProt Q6UVJ0), for which the log2 fold change in experiment [1] was -0.01; in experiment [2] it was 0.028; in experiment [3], 0; in experiment [4], 0.021; in experiment [5] it was 0.037.

Consider RBMX (UniProt P38159), for which the log2 fold change is 0.089 in experiment [1]; -0.01 in experiment [2]; -0.004 in experiment [3]; -0.015 in experiment [4]; -0.072 in experiment [5].

RBM8A (UniProt Q9Y5S9): the log2 fold change in experiment [1] is 0.066; in experiment [2] it was 0.01; in experiment [3] it was -0.061; in experiment [4] it was 0.084; in experiment [5] it was 0.171.

With RIC1 (UniProt Q4ADV7), the log2 fold change in experiment [1] is -0.086; in experiment [2], 0.186; in experiment [3], 0; in experiment [4], 0.081; in experiment [5] it was 0.138.

Take SAMHD1 (UniProt Q9Y3Z3): the log2 fold change in experiment [1] was 0.005; in experiment [2], 0.002; in experiment [3] it was -0.018; in experiment [4], 0.051; in experiment [5], -0.002.

With RELN (UniProt P78509), the log2 fold change in experiment [1] was 0.033; in experiment [2], -0.007; in experiment [3] it was 0.025; in experiment [4], -0.089; in experiment [5], -0.036.

As to RCOR1 (UniProt Q9UKL0), the log2 fold change is -0.034 in experiment [1]; 0.03 in experiment [2]; -0.003 in experiment [3]; -0.023 in experiment [4]; 0.494 (active) in experiment [5].

For the target RAB3IL1 (UniProt Q8TBN0), the log2 fold change in experiment [1] was 0.047; in experiment [2], 0.008; in experiment [3] it was 0.02; in experiment [4], 0.007; in experiment [5] it was 0.039.

On to RFC4 (UniProt P35249), for which the log2 fold change is -0.026 in experiment [1]; -0.059 in experiment [2]; 0.006 in experiment [3]; 0.028 in experiment [4]; 0.01 in experiment [5].

As for RAF1 isoform 2 (UniProt P04049), the log2 fold change in experiment [1] is 0.024; in experiment [2], 0.035; in experiment [3] it was -0.104; in experiment [4] it was -0.017; in experiment [5], 0.013.

For RALGAPB (UniProt Q86X10), the log2 fold change in experiment [1] was 0.029; in experiment [2] it was 0.023; in experiment [3] it was 0.085; in experiment [4], -0.026; in experiment [5], 0.006.

On to SCCPDH (UniProt Q8NBX0), for which the log2 fold change is 0.165 in experiment [1]; -0.144 in experiment [2]; 0.038 in experiment [3]; -0.004 in experiment [4]; -0.164 in experiment [5].

REEP6 (UniProt Q96HR9): the log2 fold change is 0.038 in experiment [1]; -0.081 in experiment [2]; 0.005 in experiment [3]; -0.107 in experiment [4]; -0.181 in experiment [5].

With RHAG (UniProt Q02094), the log2 fold change is 0.033 in experiment [1]; -0.076 in experiment [2]; 0.145 in experiment [3]; -0.066 in experiment [4]; -0.143 in experiment [5].

RSU1 (UniProt Q15404): the log2 fold change in experiment [1] was 0.056; in experiment [2] it was 0.004; in experiment [3], -0.004; in experiment [4], -0.017; in experiment [5] it was 0.157.

As to RPL37A (UniProt P61513), the log2 fold change in experiment [1] is -0.009; in experiment [2] it was 0; in experiment [3], -0.031; in experiment [4], 0.191; in experiment [5], 0.166.

RAB6D (UniProt Q53S08): the log2 fold change in experiment [1] is -0.045; in experiment [2] it was 0.01; in experiment [3], 0.034; in experiment [4], -0.003; in experiment [5], -0.045.

Source of the values: the supplement of paper PMC10849652.
